From the supplement of paper PMC13392028
Over roughly 4,100 sequences, “RBNS R-value (6-mer enrichment in protein-bound RNA vs input library)” has its median near 0.96; the highest 2% begin near 2.4. Many of the other results were omitted from the sample, so the highest values are more common in it than they were.

Tested on: PyIESI-1 RRM domain (Plasmodium yoelii PY17X_0911200 aa 795-956, GST fusion)
Assay: RBNS R-value (6-mer enrichment in protein-bound RNA vs input library) (ratio); higher = stronger binding preference; the methods of the paper give 50 / 100 / 500 nM protein instead
Protocol: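 RNA Bind-n-Seq: recombinant GST-tagged IESI-1 RRM domain was incubated at room temperature with a random 40-nt in vitro transcribed RNA library at 250, 500 or 1000 nM protein. Bound RNA was pulled down on glutathione beads and sequenced. R-value is the enrichment of each 6-mer in the bound RNA relative to the input library. Each 6-mer sits inside the random 40-mer context, not as an isolated oligo. Values are replicate 1 only.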

For GUCAAC, the “RBNS R-value” (protein concentration: 250 nM) was 0.681, the “RBNS R-value” (protein concentration: 500 nM) was 0.708 and the “RBNS R-value” (protein concentration: 1000 nM) was 0.688.
In the case of GACCAG, the “RBNS R-value” (protein concentration: 250 nM) is reported as 1.1, the “RBNS R-value” (protein concentration: 500 nM) is reported as 1.11 and the “RBNS R-value” (protein concentration: 1000 nM) is reported as 1.09.
With AAUGAA the “RBNS R-value” (protein concentration: 250 nM) was 1.03, the “RBNS R-value” (protein concentration: 500 nM) was 1.02 and the “RBNS R-value” (protein concentration: 1000 nM) was 1.02.
For GAAUGC, the “RBNS R-value” (protein concentration: 250 nM) was 1.17, the “RBNS R-value” (protein concentration: 500 nM) was 1.18 and the “RBNS R-value” (protein concentration: 1000 nM) was 1.17.
With CUUGAA the “RBNS R-value” (protein concentration: 250 nM) was 1.18, the “RBNS R-value” (protein concentration: 500 nM) was 1.17 and the “RBNS R-value” (protein concentration: 1000 nM) was 1.15.
With GAAAGG the “RBNS R-value” (protein concentration: 250 nM) was 1.1, the “RBNS R-value” (protein concentration: 500 nM) was 1.08 and the “RBNS R-value” (protein concentration: 1000 nM) was 1.01.
For AAAGCA, the “RBNS R-value” (protein concentration: 250 nM) was 0.883, the “RBNS R-value” (protein concentration: 500 nM) was 0.885 and the “RBNS R-value” (protein concentration: 1000 nM) was 0.861.
With UAUGAU the “RBNS R-value” (protein concentration: 250 nM) was 4.89, the “RBNS R-value” (protein concentration: 500 nM) was 4.59 and the “RBNS R-value” (protein concentration: 1000 nM) was 4.9.
In the case of AGUGAC, the “RBNS R-value” (protein concentration: 250 nM) is reported as 1.01, the “RBNS R-value” (protein concentration: 500 nM) is reported as 1.04 and the “RBNS R-value” (protein concentration: 1000 nM) is reported as 1.02.
In the case of UUGUUA, the “RBNS R-value” (protein concentration: 250 nM) is reported as 0.717, the “RBNS R-value” (protein concentration: 500 nM) is reported as 0.765 and the “RBNS R-value” (protein concentration: 1000 nM) is reported as 0.738.
UGUGAU was tested, and the “RBNS R-value” (protein concentration: 250 nM) was 3.77, the “RBNS R-value” (protein concentration: 500 nM) was 3.62 and the “RBNS R-value” (protein concentration: 1000 nM) was 3.78.
AGUGAU was tested, and the “RBNS R-value” (protein concentration: 250 nM) was 3.53, the “RBNS R-value” (protein concentration: 500 nM) was 3.36 and the “RBNS R-value” (protein concentration: 1000 nM) was 3.56.
In the case of UGGCCA, the “RBNS R-value” (protein concentration: 250 nM) is reported as 1.26, the “RBNS R-value” (protein concentration: 500 nM) is reported as 1.22 and the “RBNS R-value” (protein concentration: 1000 nM) is reported as 1.24.
In the case of UGAUAG, the “RBNS R-value” (protein concentration: 250 nM) is reported as 4.53, the “RBNS R-value” (protein concentration: 500 nM) is reported as 4.33 and the “RBNS R-value” (protein concentration: 1000 nM) is reported as 4.55.
In the case of CAUUCG, the “RBNS R-value” (protein concentration: 250 nM) is reported as 1.01, the “RBNS R-value” (protein concentration: 500 nM) is reported as 1.05 and the “RBNS R-value” (protein concentration: 1000 nM) is reported as 1.07.
CAGAUA was tested, and the “RBNS R-value” (protein concentration: 250 nM) was 0.96, the “RBNS R-value” (protein concentration: 500 nM) was 0.988 and the “RBNS R-value” (protein concentration: 1000 nM) was 1.02.
UCCCAA was tested, and the “RBNS R-value” (protein concentration: 250 nM) was 0.972, the “RBNS R-value” (protein concentration: 500 nM) was 0.967 and the “RBNS R-value” (protein concentration: 1000 nM) was 0.987.
In the case of UGAUAU, the “RBNS R-value” (protein concentration: 250 nM) is reported as 3.72, the “RBNS R-value” (protein concentration: 500 nM) is reported as 3.77 and the “RBNS R-value” (protein concentration: 1000 nM) is reported as 4.19.
AAUGAU was tested, and the “RBNS R-value” (protein concentration: 250 nM) was 5.76, the “RBNS R-value” (protein concentration: 500 nM) was 5.22 and the “RBNS R-value” (protein concentration: 1000 nM) was 5.56.
In the case of CAUUUC, the “RBNS R-value” (protein concentration: 250 nM) is reported as 0.888, the “RBNS R-value” (protein concentration: 500 nM) is reported as 0.94 and the “RBNS R-value” (protein concentration: 1000 nM) is reported as 1.
AGGAUA was tested, and the “RBNS R-value” (protein concentration: 250 nM) was 0.874, the “RBNS R-value” (protein concentration: 500 nM) was 0.876 and the “RBNS R-value” (protein concentration: 1000 nM) was 0.848.
In the case of UAUGCG, the “RBNS R-value” (protein concentration: 250 nM) is reported as 0.859, the “RBNS R-value” (protein concentration: 500 nM) is reported as 0.856 and the “RBNS R-value” (protein concentration: 1000 nM) is reported as 0.873.
In the case of CAGUGA, the “RBNS R-value” (protein concentration: 250 nM) is reported as 1.6, the “RBNS R-value” (protein concentration: 500 nM) is reported as 1.58 and the “RBNS R-value” (protein concentration: 1000 nM) is reported as 1.62.
In the case of GAUUCA, the “RBNS R-value” (protein concentration: 250 nM) is reported as 2.85, the “RBNS R-value” (protein concentration: 500 nM) is reported as 2.7 and the “RBNS R-value” (protein concentration: 1000 nM) is reported as 2.92.
UCUGAA was tested, and the “RBNS R-value” (protein concentration: 250 nM) was 1.01, the “RBNS R-value” (protein concentration: 500 nM) was 1.03 and the “RBNS R-value” (protein concentration: 1000 nM) was 0.99.
In the case of GAUACC, the “RBNS R-value” (protein concentration: 250 nM) is reported as 1.83, the “RBNS R-value” (protein concentration: 500 nM) is reported as 1.85 and the “RBNS R-value” (protein concentration: 1000 nM) is reported as 1.99.
For CUAUUU, the “RBNS R-value” (protein concentration: 250 nM) was 0.653, the “RBNS R-value” (protein concentration: 500 nM) was 0.681 and the “RBNS R-value” (protein concentration: 1000 nM) was 0.664.
For UUGAUA, the “RBNS R-value” (protein concentration: 250 nM) was 4.42, the “RBNS R-value” (protein concentration: 500 nM) was 4.38 and the “RBNS R-value” (protein concentration: 1000 nM) was 4.81.
For UCGUGG, the “RBNS R-value” (protein concentration: 250 nM) was 0.808, the “RBNS R-value” (protein concentration: 500 nM) was 0.811 and the “RBNS R-value” (protein concentration: 1000 nM) was 0.782.
For CGAUGC, the “RBNS R-value” (protein concentration: 250 nM) was 2.07, the “RBNS R-value” (protein concentration: 500 nM) was 2.1 and the “RBNS R-value” (protein concentration: 1000 nM) was 2.31.
For GCUACU, the “RBNS R-value” (protein concentration: 250 nM) was 0.838, the “RBNS R-value” (protein concentration: 500 nM) was 0.861 and the “RBNS R-value” (protein concentration: 1000 nM) was 0.829.
With GGGGGA the “RBNS R-value” (protein concentration: 250 nM) was 1.03, the “RBNS R-value” (protein concentration: 500 nM) was 1.05 and the “RBNS R-value” (protein concentration: 1000 nM) was 1.01.
With CAAGGC the “RBNS R-value” (protein concentration: 250 nM) was 0.956, the “RBNS R-value” (protein concentration: 500 nM) was 0.935 and the “RBNS R-value” (protein concentration: 1000 nM) was 0.949.
With UAUUAC the “RBNS R-value” (protein concentration: 250 nM) was 0.487, the “RBNS R-value” (protein concentration: 500 nM) was 0.514 and the “RBNS R-value” (protein concentration: 1000 nM) was 0.489.
GUGAAA was tested, and the “RBNS R-value” (protein concentration: 250 nM) was 0.997, the “RBNS R-value” (protein concentration: 500 nM) was 0.961 and the “RBNS R-value” (protein concentration: 1000 nM) was 0.925.
UGAUUG was tested, and the “RBNS R-value” (protein concentration: 250 nM) was 5.45, the “RBNS R-value” (protein concentration: 500 nM) was 4.95 and the “RBNS R-value” (protein concentration: 1000 nM) was 4.94.
With CAUUAC the “RBNS R-value” (protein concentration: 250 nM) was 0.471, the “RBNS R-value” (protein concentration: 500 nM) was 0.51 and the “RBNS R-value” (protein concentration: 1000 nM) was 0.491.
With AUUUGG the “RBNS R-value” (protein concentration: 250 nM) was 1.56, the “RBNS R-value” (protein concentration: 500 nM) was 1.52 and the “RBNS R-value” (protein concentration: 1000 nM) was 1.53.
In the case of AGGAUC, the “RBNS R-value” (protein concentration: 250 nM) is reported as 0.785, the “RBNS R-value” (protein concentration: 500 nM) is reported as 0.788 and the “RBNS R-value” (protein concentration: 1000 nM) is reported as 0.757.
In the case of ACUCUC, the “RBNS R-value” (protein concentration: 250 nM) is reported as 0.893, the “RBNS R-value” (protein concentration: 500 nM) is reported as 0.906 and the “RBNS R-value” (protein concentration: 1000 nM) is reported as 0.906.
In the case of AUCUGU, the “RBNS R-value” (protein concentration: 250 nM) is reported as 0.889, the “RBNS R-value” (protein concentration: 500 nM) is reported as 0.916 and the “RBNS R-value” (protein concentration: 1000 nM) is reported as 0.89.
With CCUGAC the “RBNS R-value” (protein concentration: 250 nM) was 1.32, the “RBNS R-value” (protein concentration: 500 nM) was 1.33 and the “RBNS R-value” (protein concentration: 1000 nM) was 1.34.
In the case of UUAUGA, the “RBNS R-value” (protein concentration: 250 nM) is reported as 1.76, the “RBNS R-value” (protein concentration: 500 nM) is reported as 1.72 and the “RBNS R-value” (protein concentration: 1000 nM) is reported as 1.81.
For GCCCUU, the “RBNS R-value” (protein concentration: 250 nM) was 0.971, the “RBNS R-value” (protein concentration: 500 nM) was 1.02 and the “RBNS R-value” (protein concentration: 1000 nM) was 1.03.
With CAAUCG the “RBNS R-value” (protein concentration: 250 nM) was 0.873, the “RBNS R-value” (protein concentration: 500 nM) was 0.879 and the “RBNS R-value” (protein concentration: 1000 nM) was 0.886.
AUUUGU was tested, and the “RBNS R-value” (protein concentration: 250 nM) was 1.19, the “RBNS R-value” (protein concentration: 500 nM) was 1.18 and the “RBNS R-value” (protein concentration: 1000 nM) was 1.16.
GAUUUC was tested, and the “RBNS R-value” (protein concentration: 250 nM) was 3.38, the “RBNS R-value” (protein concentration: 500 nM) was 3.2 and the “RBNS R-value” (protein concentration: 1000 nM) was 3.32.
For UAUGCC, the “RBNS R-value” (protein concentration: 250 nM) was 0.797, the “RBNS R-value” (protein concentration: 500 nM) was 0.84 and the “RBNS R-value” (protein concentration: 1000 nM) was 0.861.
In the case of CGGUGA, the “RBNS R-value” (protein concentration: 250 nM) is reported as 1.36, the “RBNS R-value” (protein concentration: 500 nM) is reported as 1.39 and the “RBNS R-value” (protein concentration: 1000 nM) is reported as 1.35.
CAAUGA was tested, and the “RBNS R-value” (protein concentration: 250 nM) was 2.27, the “RBNS R-value” (protein concentration: 500 nM) was 2.18 and the “RBNS R-value” (protein concentration: 1000 nM) was 2.28.
With CAUUGA the “RBNS R-value” (protein concentration: 250 nM) was 2.25, the “RBNS R-value” (protein concentration: 500 nM) was 2.16 and the “RBNS R-value” (protein concentration: 1000 nM) was 2.24.
GCCAGU was tested, and the “RBNS R-value” (protein concentration: 250 nM) was 0.86, the “RBNS R-value” (protein concentration: 500 nM) was 0.901 and the “RBNS R-value” (protein concentration: 1000 nM) was 0.892.
